Reference: PubChem BioAssay (NCATS)
Records with an inconclusive call do not appear. Active and inactive are the calls of the source. Unless noted, calls follow the shape of the dose curve; as a rule, active = well fitted curve in the direction sought with a large enough effect; inconclusive = small, poorly fitted or top-dose-only effect, or another doubt; inactive = no such curve, though single readings can be large; an effect the other way counts as inactive or inconclusive.

Columns and labels:
[1] = Cell Viability - BJ (AID 421; calls by dose curve;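 also: potency is read from the fitted curve at half-maximal effect; cells exposed to compound for 40 hours at 37 °C before readout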); details: BJ fibroblast viability, qHTS
In short: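 Cytotoxicity in human BJ foreskin fibroblasts is scored as loss of cellular ATP after a 40-hour exposure, measured by luciferase luminescence. Controls are DMSO and 100 uM tamoxifen.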

[2] = Cell Viability - Jurkat (AID 426;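 active = dose-dependent loss of cell ATP signal giving a full or clear fitted curve, ranked by lower potency value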; also: potency is read from the fitted curve at half-maximal effect); details: qHTS
In short: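 Luminescent ATP read-out (CellTiter-Glo, 20 min at room temperature) after 40 hr compound exposure at 37 °C of Jurkat E6-1 cells, 5000/well. Decreased ATP taken as cytotoxicity; AC50 from standard Hill equation.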

[3] = Cell Viability - Hek293 (AID 427;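 active = compounds whose dose-response curve shows a full or clear partial loss of cell viability, called from curve shape rather than a numeric limit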;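 also: potency is read from the fitted curve at half-maximal effect; cells exposed to compound for 40 hours at 37 °C before reading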); details: qHTS
In short: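 qHTS, human embryonic kidney (adenovirus-transformed) cells; 40 hr cpd, 37 °C; CellTiter-Glo ATP luminescence. Norm: DMSO = 0, 100 uM tamoxifen = 100% inhibition. Hill-fit AC50.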

[4] = Cell Viability - HepG2 (AID 433; calls by dose curve;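 also: potency is read from the fitted curve at half-maximal effect; potency for ATP loss meaning cytotoxicity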); details: qHTS
In short: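 HepG2 cells, 1500 per well, treated 40 hr at 37 °C in complete medium; viability from intracellular ATP by CellTiter-Glo luminescence. Normalized to DMSO and 100 uM tamoxifen; AC50 from Hill fit of qHTS concentration-response.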

[5] = Cell Viability - MRC5 (AID 434; calls by dose curve;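 also: potency is read from the fitted curve at half-maximal effect; potency reflects cytotoxicity seen as loss of intracellular ATP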); details: MRC5 lung fibroblast viability, qHTS
In short: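 AC50 values come from Hill-equation fits of intracellular ATP loss, measured by CellTiter-Glo luminescence. Normal lung fibroblasts (MRC5) had 40 hr compound treatment at 37 C, normalized between DMSO and 100 uM tamoxifen.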

[6] = Cell Viability - SK-N-SH (AID 435; calls by dose curve; also: potency is read from the fitted curve at half-maximal effect); details: SK-N-SH neuroblastoma cell viability qHTS
In short: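 SK-N-SH neuroblastoma cells (1500/well) treated 40 h at 37 °C in complete medium; viability read as cellular ATP by CellTiter-Glo luminescence. Normalized to DMSO and 100 uM tamoxifen; AC50 from Hill fits of qHTS concentration-response.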

[7] = target: Mitogen-activated protein kinase 10 (Mus musculus) (UniProt Q61831); assay: JNK3 AlphaScreen Assay (AID 530; active = well fitted curve in either direction with a large enough effect, not every such curve was filed as active;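 also: kinase came from lysate of stimulated human HepG2 cells; signal reports phosphorylation of biotinylated GST-cJun 1-79 at Ser73 with 10 µM ATP; % is scaled to controls: 0 for no effect and ±100 for the full control effect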); details: JNK3 lysate, c-Jun phosphorylation; series mostly up to 57.1 µM
In short: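 Kinase buffer: 20 mM Tris-HCl pH 7.6, 10 mM MgCl2, 1 mM DTT, 0.1 mM Na3VO4, 0.01% Tween-20; ATP 10 uM. Substrate biotin-GST-cJun(1-79), enzyme from activated HepG2 lysates. Detection by Ser73 phospho-antibody AlphaScreen.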

[8] = Cell Viability - N2a (AID 540); details: N2a mouse neuroblastoma cell viability; activity change, negative = cytotoxicity: at 92.2 µM (top of the series);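 also: plate controls were DMSO alone for no effect and tamoxifen control for full effect; nearly all actives have a fitted effect of over 45% in size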
In short: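 N2a mouse neuroblastoma, 1500 cells/well, 5 hr settle; compound 40 hr, 37 °C; CellTiter-Glo 20 min RT; luminescence; Hill-fit AC50.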

[9] = Cell Viability - NIH 3T3 (AID 541); details: NIH 3T3 cell viability, qHTS; activity change, negative = cytotoxicity: at 92.2 µM (top of the series); also: nearly all actives have a fitted effect of over 25% in size; also: potency is read from the fitted curve at half-maximal effect;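 as to activity change, negative = cytotoxicity: plate controls were DMSO alone for no effect and tamoxifen positive control for full effect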
In short: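 qHTS format; 40 hr compound exposure, 37 °C; CellTiter-Glo luminescence (cellular ATP) read-out after 20 min at RT. Decrease in ATP = cytotoxicity; AC50 from standard Hill fit.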

[10] = Cell Viability - HUV-EC-C (AID 542); details: HUV-EC-C endothelial cell viability, qHTS; series mostly up to 92.2 µM; also: % is scaled to controls: 0 for no effect and ±100 for the full control effect; nearly all actives have a fitted effect of over 35% in size
In short: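 Luminescent ATP read-out (CellTiter-Glo, 20 min room temperature) after 40 hr compound treatment of HUV-EC-C cells at 37 °C. Concentration-response data fitted with the standard Hill equation to give AC50; tamoxifen and doxorubicin served as positive controls.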

[11] = Cell Viability - H-4-II-E (AID 543); details: H-4-II-E rat hepatoma viability; series mostly up to 92.2 µM; also: % is scaled to controls: 0 for no effect and ±100 for the full control effect; nearly all actives have a fitted effect of over 35% in size
In short: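 qHTS, rat hepatoma H-4-II-E, 1500 cells/well; 40 hr compound exposure, 37 °C; CellTiter-Glo ATP luminescence after 20 min RT; AC50 by standard Hill fit.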

[12] = Cell Viability - SH-SY5Y (AID 544); details: SH-SY5Y neuroblastoma cell viability; viability change, negative = cytotoxic: at 92.2 µM (top of the series); also: nearly all actives have a fitted effect of over 55% in size
In short: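 SH-SY5Y, 1500 cells/well, 5 hr pre-incubation 37 °C; cpd 40 hr 37 °C; CellTiter-Glo 20 min RT; luminescence (ATP) read. qHTS concentration-response, Hill fit → AC50. Tamoxifen, doxorubicin as positive controls.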

[13] = Cell Viability - Renal Proximal Tubule (AID 545); details: renal proximal tubule cells viability, primary cells of rat origin; series mostly up to 91.7 µM; also: nearly all actives have a fitted effect of over 40% in size
In short: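 Rat renal proximal tubule primary cells, 1000/well, exposed to compounds for 40 hr at 37 °C in complete medium; cellular ATP read by CellTiter-Glo luminescence. AC50 from concentration-response fitted with standard Hill equation.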

[14] = Cell Viability - Mesenchymal (AID 546); details: mesenchymal cells viability, qHTS; series mostly up to 91.7 µM;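 also: cells exposed to compound for 40 hours before reading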
In short: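 CellTiter-Glo luminescence (intracellular ATP, 20 min room temperature) after 40 hr compound exposure at 37 °C of 1000 glomerulus-derived human kidney mesenchymal cells/well; AC50 values obtained by fitting qHTS concentration-response data to the Hill equation.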

[15] = Cellular Toxicity (caspase-3) HepG2 (AID 654); details: HepG2 caspase-3 activation, luminescence; series mostly up to 92.2 µM;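 also: cells exposed to compound for 16 hours before reading; 0% = DMSO alone and 100% = caspase signal from 100 µM tamoxifen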
In short: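 Luminescent Caspase-Glo 3/7 readout after 16 hr compound exposure of human hepatocellular carcinoma HepG2 cells at 37 °C; qHTS concentration-response, normalized DMSO = 0%, 100 uM tamoxifen = 100%; AC50 by standard Hill equation.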

[16] = Cellular Toxicity (caspase-3) HUV-EC-C (AID 656); details: HUV-EC-C cells, caspase-3 activation (apoptosis), vehicle = 0, 100 µM tamoxifen = 100%; series mostly up to 92.2 µM
In short: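 HUV-EC-C cells (1000/well) in complete medium, compound-treated 16 h at 37 °C; caspase-3/7 activity read by Caspase-Glo 3/7 luminescence. Normalized to DMSO (basal) and 100 uM tamoxifen (100%); AC50 from Hill-equation concentration-response fits.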

[17] = Cellular Toxicity (caspase-3) SHSY5Y (AID 657); details: SH-SY5Y caspase-3 activation, DMSO zero, 10 µM staurosporine = 100%; series mostly up to 91.7 µM
In short: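 SH-SY5Y human neuroblastoma cells, 1500/well, exposed to compound for 16 hours at 37 °C in complete medium. Caspase-3/7 activity read by Caspase-Glo luminescence after 1 hr at room temperature, normalized to DMSO and 10 uM staurosporine; AC50 from Hill fit.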

[18] = Cellular Toxicity (caspase-3) BJ (AID 658); details: BJ fibroblasts, luminescence, normalized: DMSO 0%, staurosporine 100%; series mostly up to 91.7 µM
In short: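 Caspase-Glo 3/7 luminescence, read 1 hr after reagent at room temperature, in normal BJ fibroblasts exposed 16 hours at 37 °C. AC50 values from Hill-equation concentration-response, scaled between DMSO basal and 10 uM staurosporine as 100%.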

[19] = Cellular Toxicity (caspase-3) MRC-5 (AID 659); details: MRC-5 cells, luminescence, normalized: DMSO 0%, 10 µM staurosporine 100%; series mostly up to 91.7 µM
In short: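 Luminescent Caspase-Glo 3/7 read-out (1 h, room temperature) after a 16 h, 37 °C compound exposure of MRC-5 lung fibroblasts at 1500 cells/well. Concentration-response AC50 from Hill equation; 0% DMSO, 100% 10 uM staurosporine.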

[20] = Cellular Toxicity (caspase-3) Jurkat (AID 655); details: Jurkat caspase-3 activation, luminescence; caspase-3 activation: at 92.2 µM (top of the series), DMSO = 0%, tamoxifen = 100%;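 also: cells exposed to compound for 16 h at 37 °C before reading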
In short: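 Jurkat cells (5000/well) in complete medium exposed 16 h at 37 C; caspase-3/7 activity read by Caspase-Glo luminescence after 20 min at room temperature. Normalized to DMSO and 100 uM tamoxifen; AC50 from Hill fits.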

CC#N
inactive: Potency [1] > 92 µM | Potency [2] > 92 µM | Potency [3] > 92 µM | Potency [4] > 92 µM | Potency [5] > 92 µM | Potency [6] > 92 µM | outcome [7] | activity change, negative = cytotoxicity [8] 0.749% | Potency [9] | Potency [10] | Potency [11] | Potency [12] | Potency [13] | Potency [14] | Potency [15] | outcome [16] | outcome [17] | outcome [18] | outcome [19]

Cc1cccc(C)c1O
inactive: Potency [1] > 92 µM | Potency [2] > 92 µM | Potency [3] > 92 µM | Potency [4] > 92 µM | Potency [5] > 92 µM | Potency [6] > 92 µM | outcome [7] | activity change, negative = cytotoxicity [8] -7.98% | Potency [9] | Potency [10] | Potency [11] | Potency [12] | Potency [13] | Potency [14] | Potency [15] | caspase-3 activation [20] -0.87% | outcome [17] | outcome [18] | outcome [19]

CSCCC=O
inactive: Potency [1] > 92 µM | Potency [2] > 92 µM | Potency [3] > 92 µM | Potency [4] > 92 µM | Potency [5] > 92 µM | Potency [6] > 92 µM | outcome [7] | activity change, negative = cytotoxicity [8] -17.9% | Potency [9] | Potency [10] | Potency [11] | Potency [12] | Potency [13] | Potency [14] | caspase-3 activation [20] -1.33% | outcome [16] | outcome [17] | outcome [18] | outcome [19]

CCN(C(=O)N(CC)c1ccccc1)c1ccccc1
active: Potency [9] 7.94 µM
inactive: Potency [1] > 92 µM | Potency [2] > 92 µM | Potency [3] > 92 µM | Potency [4] > 92 µM | Potency [5] > 92 µM | Potency [6] > 92 µM | outcome [7] | activity change, negative = cytotoxicity [8] -13.7% | Potency [10] | Potency [11] | Potency [12] | Potency [13] | Potency [14] | outcome [16] | outcome [17] | outcome [18]

OC(CCl)CCl
inactive: Potency [1] > 92 µM | Potency [2] > 92 µM | Potency [3] > 92 µM | Potency [4] > 92 µM | Potency [5] > 92 µM | Potency [6] > 92 µM | outcome [7] | activity change, negative = cytotoxicity [8] -4.88% | Potency [9] | Potency [10] | Potency [11] | Potency [12] | Potency [13] | Potency [14] | Potency [15] | outcome [16] | outcome [17] | outcome [18] | outcome [19]

NC=O
inactive: Potency [1] > 92 µM | Potency [2] > 92 µM | Potency [3] > 92 µM | Potency [4] > 92 µM | Potency [5] > 92 µM | Potency [6] > 92 µM | outcome [7] | activity change, negative = cytotoxicity [8] 1.82% | Potency [9] | Potency [10] | Potency [11] | Potency [12] | Potency [13] | Potency [14] | Potency [15] | outcome [16] | outcome [17] | outcome [18] | outcome [19]
